Several values for one entry are separate records, joined by “and”; a condition that tells them apart may be missing. Identical values can stand only once. Inconclusive results are not listed. A call without a number means that no potency is given here. A structure can be active in one record and inactive in another. Activity calls are given as the source filed them. The call rests on the fitted dose curve; in most records, active means well fitted curve in the direction sought with a large enough effect in the repeat runs; inconclusive means weak or mixed curves; inactive means no such curve, though single readings can be large; an effect the other way counts as inactive or inconclusive.
Assays:
[1] = Caspase-3/7 induction in CHO-K1 cells by small molecules, qHTS cell viability counter screen (AID 1346979); further: nearly all actives have a fitted effect of over 35% in size; further: potency means the concentration at half of the fitted maximal effect
Outline: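 Cytotoxicity counter screen: CellTiter-Fluor added to compound-treated wild-type CHO-K1 cells at 16 h (37C, 5% CO2), fluorescence measured 1 h later; same wells as caspase-3/7 measurement.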

[2] = Caspase-3/7 induction in CHO-K1 cells by small molecules, qHTS assay (AID 1346980); further: nearly all actives have a fitted effect of over 15% in size
Outline: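 Wild-type cells were seeded at 1,500 per well and settled 5 hr at 37 C, 5% CO2, then exposed to DMSO-dissolved compounds for 17 hr. Caspase-Glo 3/7 reagent was added, and luminescence was read after 30min at room temperature.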

[3] = Caspase-3/7 induction in HepG2 cells by small molecules, qHTS cell viability counter screen (AID 1346981); further: nearly all actives have a fitted effect of over 30% in size; further: potency means the concentration at half of the fitted maximal effect
Outline: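 Cell viability is measured as a cytotoxicity counter screen alongside the Caspase-Glo 3/7 readout in identical wells. Wild-type HepG2 cells are treated with test compounds for 16 hr at 37 C before CellTiter-Fluor addition and a 1-hr incubation.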

[4] = target: Nuclear receptor subfamily 1 group I member 2 (Homo sapiens) (UniProt O75469); test: Human pregnane X receptor (PXR) small molecule agonists, qHTS assay (AID 1346982); further: nearly all actives have a fitted effect of over 35% in size; further: potency means the concentration at half of the fitted maximal effect
Chain of Nuclear receptor subfamily 1 group I member 2 (Homo sapiens) (O75469 whole entry, looked up): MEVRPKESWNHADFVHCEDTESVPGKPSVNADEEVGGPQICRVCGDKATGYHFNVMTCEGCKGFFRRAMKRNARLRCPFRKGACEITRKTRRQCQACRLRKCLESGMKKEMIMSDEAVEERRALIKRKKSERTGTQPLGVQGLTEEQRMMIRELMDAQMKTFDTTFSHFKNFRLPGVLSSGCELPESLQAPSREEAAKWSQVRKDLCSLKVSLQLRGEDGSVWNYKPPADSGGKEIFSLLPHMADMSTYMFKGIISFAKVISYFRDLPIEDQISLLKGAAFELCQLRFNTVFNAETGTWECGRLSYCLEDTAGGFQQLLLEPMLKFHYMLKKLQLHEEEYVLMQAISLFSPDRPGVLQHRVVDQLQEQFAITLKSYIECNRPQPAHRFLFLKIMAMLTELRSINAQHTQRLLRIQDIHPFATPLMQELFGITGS
Outline: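 Cells: HepG2 stably carrying PXR-Luc. Medium held 5% charcoal-stripped FBS. Compounds in DMSO added after 5 hr plating, incubated 24 hr, then luminescence quantified with ONE-Glo.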

[5] = target: Cytochrome P450 2C19 (Homo sapiens) (UniProt P33261); test: Cytochrome P450 Family 2 Subfamily C Member 19 (CYP2C19) small molecule antagonists: luciferase reporter qHTS assay (AID 1671197); further: nearly all actives have a fitted effect of over 65% in size; further: potency means the concentration at half of the fitted maximal effect
Chain of Cytochrome P450 2C19 (Homo sapiens) (P33261 whole entry, looked up): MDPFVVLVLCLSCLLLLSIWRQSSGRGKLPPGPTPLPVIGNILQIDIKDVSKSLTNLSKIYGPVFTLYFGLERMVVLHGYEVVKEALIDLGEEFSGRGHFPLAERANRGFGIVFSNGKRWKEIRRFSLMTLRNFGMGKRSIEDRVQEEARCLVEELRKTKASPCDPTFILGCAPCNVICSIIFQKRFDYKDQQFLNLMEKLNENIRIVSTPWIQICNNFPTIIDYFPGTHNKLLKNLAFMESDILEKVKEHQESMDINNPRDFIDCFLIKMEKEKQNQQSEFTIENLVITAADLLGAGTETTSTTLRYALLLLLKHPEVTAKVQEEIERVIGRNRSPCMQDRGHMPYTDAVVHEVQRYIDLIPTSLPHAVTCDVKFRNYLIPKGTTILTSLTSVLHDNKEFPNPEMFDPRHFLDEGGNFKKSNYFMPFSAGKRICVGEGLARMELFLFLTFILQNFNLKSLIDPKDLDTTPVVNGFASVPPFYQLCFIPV
Outline: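 CYP2C19 P450-Glo, 1536-well qHTS. Cpd + enzyme/proluciferin substrate 10 min RT; + NADPH regen, 37C 1 h; stop with luciferin detection reagent, 20 min RT, luminescence (RLU). Pos ctrl ketoconazole.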

[6] = target: Cytochrome P450 1A2 (Homo sapiens) (UniProt P05177); test: Cytochrome P450 Family 1 Subfamily A Member 2 (CYP1A2) small molecule antagonists: luciferase reporter qHTS assay (AID 1671199); further: nearly all actives have a fitted effect of over 50% in size; further: potency means the concentration at half of the fitted maximal effect
Chain of Cytochrome P450 1A2 (Homo sapiens) (P05177 whole entry, looked up): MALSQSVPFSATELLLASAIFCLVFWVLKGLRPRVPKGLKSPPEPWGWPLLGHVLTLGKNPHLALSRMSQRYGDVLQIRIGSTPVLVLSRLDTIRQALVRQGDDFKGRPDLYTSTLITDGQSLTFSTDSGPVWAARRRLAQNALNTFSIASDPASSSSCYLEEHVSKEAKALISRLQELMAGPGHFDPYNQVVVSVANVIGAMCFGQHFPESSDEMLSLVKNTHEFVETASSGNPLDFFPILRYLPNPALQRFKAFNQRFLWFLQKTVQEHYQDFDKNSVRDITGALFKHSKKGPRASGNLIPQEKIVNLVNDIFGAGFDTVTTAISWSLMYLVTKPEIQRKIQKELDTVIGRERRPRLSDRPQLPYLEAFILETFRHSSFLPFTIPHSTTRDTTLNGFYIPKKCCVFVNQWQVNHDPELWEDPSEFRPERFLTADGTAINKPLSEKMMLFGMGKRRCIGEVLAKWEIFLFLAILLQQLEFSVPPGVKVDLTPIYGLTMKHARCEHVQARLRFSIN
Outline: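 Compounds were incubated with CYP1A2 and a luminogenic proluciferin substrate for 10 min at room temperature before the reaction was started with NADPH regeneration solution. After 1 h, detection reagent was added and light output, proportional to CYP activity, was recorded.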

[7] = target: Voltage-gated inwardly rectifying potassium channel KCNH2 (Homo sapiens) (UniProt Q12809); test: Human Ether-a-go-go-Related Gene (hERG) channel small molecule antagonists: fluorescence cell-based qHTS assay (AID 1671200); further: series mostly up to about 77 µM; nearly all actives have a fitted effect of over 50% in size
Chain of Voltage-gated inwardly rectifying potassium channel KCNH2 (Homo sapiens) (Q12809 whole entry, looked up): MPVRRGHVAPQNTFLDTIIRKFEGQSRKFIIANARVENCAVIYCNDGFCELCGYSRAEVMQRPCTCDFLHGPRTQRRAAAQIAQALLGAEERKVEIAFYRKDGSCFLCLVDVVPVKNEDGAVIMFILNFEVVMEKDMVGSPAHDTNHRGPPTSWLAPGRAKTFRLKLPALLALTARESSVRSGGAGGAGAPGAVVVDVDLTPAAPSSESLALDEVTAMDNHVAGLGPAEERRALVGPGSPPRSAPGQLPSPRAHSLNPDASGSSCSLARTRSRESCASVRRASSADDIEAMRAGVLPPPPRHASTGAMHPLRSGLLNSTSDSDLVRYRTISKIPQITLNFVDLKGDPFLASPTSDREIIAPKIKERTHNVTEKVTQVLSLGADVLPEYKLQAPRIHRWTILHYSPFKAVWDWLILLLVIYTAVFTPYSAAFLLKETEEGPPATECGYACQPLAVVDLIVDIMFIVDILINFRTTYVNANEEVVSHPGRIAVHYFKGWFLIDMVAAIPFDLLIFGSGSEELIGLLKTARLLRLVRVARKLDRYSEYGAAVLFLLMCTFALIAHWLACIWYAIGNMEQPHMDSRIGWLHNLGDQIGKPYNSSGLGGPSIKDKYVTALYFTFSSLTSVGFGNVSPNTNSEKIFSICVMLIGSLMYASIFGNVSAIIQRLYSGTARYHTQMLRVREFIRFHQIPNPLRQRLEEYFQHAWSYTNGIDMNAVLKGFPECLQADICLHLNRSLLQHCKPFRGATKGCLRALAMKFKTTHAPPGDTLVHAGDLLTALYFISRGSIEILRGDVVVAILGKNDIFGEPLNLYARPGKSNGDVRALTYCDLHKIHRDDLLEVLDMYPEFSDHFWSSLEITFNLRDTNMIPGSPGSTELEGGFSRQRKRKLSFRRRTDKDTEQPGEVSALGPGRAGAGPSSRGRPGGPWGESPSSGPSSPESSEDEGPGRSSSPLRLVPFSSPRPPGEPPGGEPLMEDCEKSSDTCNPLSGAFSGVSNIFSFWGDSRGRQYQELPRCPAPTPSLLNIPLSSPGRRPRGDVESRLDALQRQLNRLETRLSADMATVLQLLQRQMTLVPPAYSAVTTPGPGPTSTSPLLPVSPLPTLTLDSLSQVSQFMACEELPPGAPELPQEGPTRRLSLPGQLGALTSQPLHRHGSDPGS
Outline: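 Thallium flux as potassium surrogate: FluxOR II dye loaded 1 h at room temperature into hERG-expressing U2OS cells, then stimulus buffer added after 10 min. Kinetic 480 nm excitation/540 nm emission read, 2 min.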

[8] = target: Cytochrome P450 3A4 (Homo sapiens) (UniProt P08684); test: Cytochrome P450 Family 3 Subfamily A Member 4 (CYP3A4) small molecule antagonists: luciferase reporter qHTS assay (AID 1671201); further: nearly all actives have a fitted effect of over 50% in size; further: potency means the concentration at half of the fitted maximal effect
Chain of Cytochrome P450 3A4 (Homo sapiens) (P08684 whole entry, looked up): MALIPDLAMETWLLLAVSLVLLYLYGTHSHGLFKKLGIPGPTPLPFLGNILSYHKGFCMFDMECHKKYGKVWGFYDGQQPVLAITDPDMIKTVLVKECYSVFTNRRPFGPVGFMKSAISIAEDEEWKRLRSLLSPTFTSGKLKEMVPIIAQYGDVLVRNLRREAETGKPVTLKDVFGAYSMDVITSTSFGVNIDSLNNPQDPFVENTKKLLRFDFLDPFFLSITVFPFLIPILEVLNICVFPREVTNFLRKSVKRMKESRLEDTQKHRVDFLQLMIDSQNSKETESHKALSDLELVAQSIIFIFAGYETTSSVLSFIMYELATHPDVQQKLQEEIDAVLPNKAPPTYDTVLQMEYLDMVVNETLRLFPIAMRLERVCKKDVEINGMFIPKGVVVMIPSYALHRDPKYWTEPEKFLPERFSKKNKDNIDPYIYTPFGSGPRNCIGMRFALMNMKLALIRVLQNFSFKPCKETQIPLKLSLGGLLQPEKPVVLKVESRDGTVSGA
Outline: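 Recombinant human CYP3A4 converts a proluciferin substrate to luciferin over 1 h at room temperature after NADPH regeneration solution is added (compound preincubated 10 min); detection reagent stops reaction, luminescence read 20 min later as relative units.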

[9] = target: Cytochrome P450 2D6 (Homo sapiens) (UniProt P10635); test: Cytochrome P450 Family 2 Subfamily D Member 6 (CYP2D6) small molecule antagonists: luciferase reporter qHTS assay (AID 1671196); further: nearly all actives have a fitted effect of over 50% in size; further: potency means the concentration at half of the fitted maximal effect
Chain of Cytochrome P450 2D6 (Homo sapiens) (P10635 whole entry, looked up): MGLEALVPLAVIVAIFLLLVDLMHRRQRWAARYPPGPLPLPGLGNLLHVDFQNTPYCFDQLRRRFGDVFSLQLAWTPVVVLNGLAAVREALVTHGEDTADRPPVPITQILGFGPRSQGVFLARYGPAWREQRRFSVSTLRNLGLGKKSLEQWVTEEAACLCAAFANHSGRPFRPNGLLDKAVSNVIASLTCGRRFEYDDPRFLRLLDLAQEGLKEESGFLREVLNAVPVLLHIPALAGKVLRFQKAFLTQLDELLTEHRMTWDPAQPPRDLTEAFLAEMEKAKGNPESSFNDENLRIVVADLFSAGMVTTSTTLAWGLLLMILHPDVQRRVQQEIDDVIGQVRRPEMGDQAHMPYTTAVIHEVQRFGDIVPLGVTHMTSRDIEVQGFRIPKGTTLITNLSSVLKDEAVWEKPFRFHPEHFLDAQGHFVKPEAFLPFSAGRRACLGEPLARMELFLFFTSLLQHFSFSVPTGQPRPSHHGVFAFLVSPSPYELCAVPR
Outline: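 Enzyme and proluciferin substrate were first combined with test chemical for 10 min at room temperature. Adding NADPH regeneration solution started a 1 h reaction, stopped with luciferin detection reagent and read by luminescence 20 min later.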

[10] = target: Cytochrome P450 2C9 (Homo sapiens) (UniProt P11712); test: Cytochrome P450 Family 2 Subfamily C Member 9 (CYP2C9) small molecule antagonists: luciferase reporter qHTS assay (AID 1671198); further: nearly all actives have a fitted effect of over 50% in size; further: potency means the concentration at half of the fitted maximal effect
Chain of Cytochrome P450 2C9 (Homo sapiens) (P11712 whole entry, looked up): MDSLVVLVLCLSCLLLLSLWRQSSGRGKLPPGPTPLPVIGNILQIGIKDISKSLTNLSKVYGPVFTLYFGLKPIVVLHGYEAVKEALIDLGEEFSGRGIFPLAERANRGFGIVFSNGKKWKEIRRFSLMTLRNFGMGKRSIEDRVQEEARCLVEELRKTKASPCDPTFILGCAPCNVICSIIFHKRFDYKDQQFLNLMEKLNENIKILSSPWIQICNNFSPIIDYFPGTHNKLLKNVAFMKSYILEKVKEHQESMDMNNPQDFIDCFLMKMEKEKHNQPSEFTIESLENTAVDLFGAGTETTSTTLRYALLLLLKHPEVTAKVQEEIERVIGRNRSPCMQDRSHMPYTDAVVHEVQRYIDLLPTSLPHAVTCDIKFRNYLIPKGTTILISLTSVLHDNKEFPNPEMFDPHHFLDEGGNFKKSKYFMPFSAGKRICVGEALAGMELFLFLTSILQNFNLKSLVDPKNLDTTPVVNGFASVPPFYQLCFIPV
Outline: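 CYP2C9 activity was measured with a P450-Glo proluciferin substrate. Enzyme–substrate mix was held with compound for 10 min at room temperature, then NADPH regeneration solution was added for 1 h at 37C. Luciferin product was read as luminescence.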

[11] = target: Nuclear receptor subfamily 1 group I member 2 (Rattus norvegicus) (UniProt Q9R1A7); test: Rat pregnane X receptor (rPXR) activation by small molecules, qHTS assay (AID 1346983); settings: rPXR luciferase reporter cells, One-Glo luminescence, 24 h; stronger effect = higher value; further: nearly all actives have a fitted effect of over 20% in size
Chain of Nuclear receptor subfamily 1 group I member 2 (Rattus norvegicus) (Q9R1A7 whole entry, looked up): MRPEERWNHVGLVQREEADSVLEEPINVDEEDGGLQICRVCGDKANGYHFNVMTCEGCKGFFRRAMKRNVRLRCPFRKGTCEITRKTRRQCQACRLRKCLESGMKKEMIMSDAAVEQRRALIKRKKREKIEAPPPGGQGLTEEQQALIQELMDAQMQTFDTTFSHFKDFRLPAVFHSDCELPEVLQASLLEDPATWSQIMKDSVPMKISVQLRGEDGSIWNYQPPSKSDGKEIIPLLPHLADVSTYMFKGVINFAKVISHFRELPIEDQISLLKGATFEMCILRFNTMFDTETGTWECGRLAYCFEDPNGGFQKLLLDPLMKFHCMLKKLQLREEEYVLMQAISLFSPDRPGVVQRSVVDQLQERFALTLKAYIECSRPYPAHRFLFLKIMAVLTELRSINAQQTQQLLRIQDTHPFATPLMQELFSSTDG
Outline: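 Cell-based rPXR luciferase reporter assay, 2,000 cells per well, rested 5hr at 37 C before compound addition in DMSO, then 24 hr at 37 C. One-Glo reagent was added and luminescence read after 30 min at room temperature.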

[12] = target: Nuclear receptor subfamily 1 group I member 2 (Homo sapiens) (UniProt O75469); test: Human pregnane X receptor (PXR) activation by small molecules, qHTS assay (AID 1346985); further: nearly all actives have a fitted effect of over 40% in size
Outline: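 DPX-2 cells (HepG2 co-transfected with a PXR response element and a CYP3A4-promoter luciferase construct) were seeded at 2,000 per well, rested 5 hr at 37C, then exposed to DMSO-dissolved compounds for 24 hr. Activation was read as luciferase luminescence.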

[13] = target: Nuclear receptor subfamily 1 group I member 2 (Homo sapiens) (UniProt O75469); test: CYP3A4 induction through human pregnane X receptor (PXR) by small molecules, qHTS assay (AID 1346984); further: nearly all actives have a fitted effect of over 40% in size
Outline: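 Quantitative HTS in DPX-2 cells, i.e. HepG2 transfected with PXR response element and CYP3A4-promoter luciferase. Compounds in DMSO incubated 24hr at 37C; then P450-Glo CYP3A4 substrate, 3uM final, 3hr; One-Glo luminescence.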

SMILES | Potency [1] | Potency [2] | Potency [3] | Potency [4] | Potency [5] | Potency [6] | Potency [7] | Potency [8] | Potency [9] | Potency [10] | max activation [11] | Potency [12] | Potency [13]
Nc1ccc2cc3ccccc3cc2c1 | inactive | inactive | inactive | 27.8 µM (active) and 21.7 µM (active) | 72.3 µM (active) and 35.6 µM (active) | 4.06 µM (active) and 2.24 µM (active) | inactive | 9.1 µM (active) and 12.6 µM (active) | – | – | – | – | –
CCC[C@H](N[C@@H](C)C(=O)N1[C@H](C(=O)O)C[C@@H]2CCCC[C@@H]21)C(=O)OCC | inactive | inactive | – | inactive | inactive | 17.4 µM (active) and inactive | inactive | inactive | inactive | inactive | – | – | –
C[N+]1([O-])CCOCC1 | inactive | inactive | inactive | inactive | 39.8 µM (active) | 31.6 µM (active) | inactive | inactive | inactive | – | – | – | –
CC[C@]1(O)C[C@@H]2CN(CCc3c([nH]c4ccccc34)[C@@](C(=O)OC)(c3cc4c(cc3OC)N(C)[C@H]3[C@@](O)(C(=O)OC)[C@H](OC(C)=O)[C@]5(CC)C=CCN6CC[C@]43[C@@H]65)C2)C1 | 1.33 µM (active) and 119 nM (active) | inactive | 29.8 µM (active) | – | – | – | inactive | – | – | – | – | – | –
CN1C(=O)c2ccc([N+](=O)[O-])cc2C1=O | inactive | inactive | inactive | – | 70.9 µM (active) | 20 µM (active) | inactive | 39.9 µM (active) | – | – | – | – | –
O=C(OCc1ccccc1)c1ccc(O)cc1 | inactive | inactive | – | inactive | – | – | inactive | – | – | – | 0.826% (inactive) | inactive | –
CC(C)C(=O)c1c(C(C)C)nn2ccccc12 | inactive | inactive | – | 26.6 µM (active) | inactive | 2.57 µM (active) | inactive | inactive | inactive | inactive | – | – | –
O=Nc1ccc(Nc2ccccc2)cc1 | 7.74 µM (active) and 13.7 µM (active) | inactive | – | 61.4 µM (active) and 48.6 µM (active) | 5.67 µM (active) and 8.94 µM (active) | 16 µM (active) and 28.3 µM (active) | inactive | 8.99 µM (active) and 12.6 µM (active) | 28.4 µM (active) and 35.6 µM (active) | 14.2 µM (active) and 28.3 µM (active) | – | – | –
CCOc1ccccc1C(N)=O | inactive | inactive | – | inactive | 20 µM (active) and inactive | 31.8 µM (active) and 17.4 µM (active) | inactive | inactive | inactive | – | -0.87% (inactive) | inactive | inactive
O=C(O)CP(=O)(O)O | inactive | inactive | – | inactive | inactive | – | inactive | inactive | inactive | inactive | – | – | –
Nc1nc(=S)c2[nH]cnc2[nH]1 | 5.31 µM (active) and 9.69 µM (active) and 3.76 µM (active) | inactive | – | inactive | 30.9 µM (active) | 30.9 µM (active) and 35.6 µM (active) | – | inactive | inactive | – | -4.65% (inactive) | inactive | inactive
NCCCCCC(=O)O | inactive | inactive | – | inactive | inactive | inactive | inactive | inactive | inactive | inactive | 1.85% (inactive) | inactive | inactive
CNC1(C)C2CCC(C2)C1(C)C (stereo not drawn) | inactive | inactive | inactive | inactive | – | inactive | inactive | inactive | inactive | – | – | – | –
CC(N)=O | inactive | inactive | inactive | inactive | inactive | – | inactive | inactive | inactive | – | – | – | –

Source: PubChem BioAssay (Tox21)
